Assay results as given in the supplement of paper PMC10849652.
Targets with a hit are over-represented here; the source holds about 7,900 in all. About 0.6% of all pairs of compound and target were hits.

compound: CC(C)C1=C2N=C(C=C(N2N=C1)NCC3=CC=CC=C3)NCCCCCCN; experiment: log2 fold change, soluble protein after heating vs DMSO (PISA); higher = thermal stabilisation; K562 cells, 10 uM, 30 min; active = over 0.2 and 3.5 SD of the protein, either way, in both replicates (recomputed)
Method in brief: (§1)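 K562 cells at 2×10^6 cells/mL were given 10 μM compound for 30 min. Aliquots then went through 3 min of heating across 48°C-58°C, were pooled, and were extracted in PBS with 0.5% NP-40 at 4°C, and the supernatant after 21,000xg for 90 min was quantified by TMTpro 16plex LC-MS/MS with channel sums equalised. Thermal stability relative to control samples, from duplicates, is given as log2 fold change.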

UniProt Q8TCT7, sequence (Q8TCT7 whole entry, looked up): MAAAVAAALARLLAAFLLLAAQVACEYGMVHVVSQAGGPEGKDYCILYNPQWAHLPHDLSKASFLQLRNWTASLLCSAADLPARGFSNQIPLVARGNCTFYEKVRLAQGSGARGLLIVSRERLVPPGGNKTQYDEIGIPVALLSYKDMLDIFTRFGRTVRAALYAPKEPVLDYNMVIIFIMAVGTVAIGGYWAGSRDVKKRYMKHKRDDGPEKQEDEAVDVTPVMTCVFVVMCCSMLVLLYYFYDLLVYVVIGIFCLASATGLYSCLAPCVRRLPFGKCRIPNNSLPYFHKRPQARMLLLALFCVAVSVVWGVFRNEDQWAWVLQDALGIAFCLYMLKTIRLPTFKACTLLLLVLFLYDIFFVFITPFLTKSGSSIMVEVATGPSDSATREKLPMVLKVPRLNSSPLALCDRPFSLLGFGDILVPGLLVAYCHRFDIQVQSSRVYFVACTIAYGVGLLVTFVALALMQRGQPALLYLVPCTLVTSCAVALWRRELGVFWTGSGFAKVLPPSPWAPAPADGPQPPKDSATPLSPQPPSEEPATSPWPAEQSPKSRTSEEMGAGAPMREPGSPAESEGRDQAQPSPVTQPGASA
UniProt Q9BW92, sequence (Q9BW92 whole entry, looked up): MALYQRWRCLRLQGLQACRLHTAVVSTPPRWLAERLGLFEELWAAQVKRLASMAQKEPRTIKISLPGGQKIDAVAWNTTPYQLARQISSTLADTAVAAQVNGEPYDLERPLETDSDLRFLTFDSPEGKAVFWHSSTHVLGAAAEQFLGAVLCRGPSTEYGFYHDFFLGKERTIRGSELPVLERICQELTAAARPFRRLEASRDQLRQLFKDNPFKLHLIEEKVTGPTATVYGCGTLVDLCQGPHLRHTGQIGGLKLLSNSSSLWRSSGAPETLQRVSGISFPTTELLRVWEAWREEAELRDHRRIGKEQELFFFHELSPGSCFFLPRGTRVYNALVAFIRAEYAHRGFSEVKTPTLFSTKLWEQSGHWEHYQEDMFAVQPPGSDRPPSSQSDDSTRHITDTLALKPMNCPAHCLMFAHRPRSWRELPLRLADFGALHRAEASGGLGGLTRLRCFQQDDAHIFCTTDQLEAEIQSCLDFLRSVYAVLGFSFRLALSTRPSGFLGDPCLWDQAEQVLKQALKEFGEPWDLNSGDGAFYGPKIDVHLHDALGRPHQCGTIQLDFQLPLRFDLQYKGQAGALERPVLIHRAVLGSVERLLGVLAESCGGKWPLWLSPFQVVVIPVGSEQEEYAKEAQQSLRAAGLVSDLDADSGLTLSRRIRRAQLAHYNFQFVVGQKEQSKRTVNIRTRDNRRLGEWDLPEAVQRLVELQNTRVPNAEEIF
UniProt Q9NXE4, sequence (Q9NXE4 whole entry, looked up): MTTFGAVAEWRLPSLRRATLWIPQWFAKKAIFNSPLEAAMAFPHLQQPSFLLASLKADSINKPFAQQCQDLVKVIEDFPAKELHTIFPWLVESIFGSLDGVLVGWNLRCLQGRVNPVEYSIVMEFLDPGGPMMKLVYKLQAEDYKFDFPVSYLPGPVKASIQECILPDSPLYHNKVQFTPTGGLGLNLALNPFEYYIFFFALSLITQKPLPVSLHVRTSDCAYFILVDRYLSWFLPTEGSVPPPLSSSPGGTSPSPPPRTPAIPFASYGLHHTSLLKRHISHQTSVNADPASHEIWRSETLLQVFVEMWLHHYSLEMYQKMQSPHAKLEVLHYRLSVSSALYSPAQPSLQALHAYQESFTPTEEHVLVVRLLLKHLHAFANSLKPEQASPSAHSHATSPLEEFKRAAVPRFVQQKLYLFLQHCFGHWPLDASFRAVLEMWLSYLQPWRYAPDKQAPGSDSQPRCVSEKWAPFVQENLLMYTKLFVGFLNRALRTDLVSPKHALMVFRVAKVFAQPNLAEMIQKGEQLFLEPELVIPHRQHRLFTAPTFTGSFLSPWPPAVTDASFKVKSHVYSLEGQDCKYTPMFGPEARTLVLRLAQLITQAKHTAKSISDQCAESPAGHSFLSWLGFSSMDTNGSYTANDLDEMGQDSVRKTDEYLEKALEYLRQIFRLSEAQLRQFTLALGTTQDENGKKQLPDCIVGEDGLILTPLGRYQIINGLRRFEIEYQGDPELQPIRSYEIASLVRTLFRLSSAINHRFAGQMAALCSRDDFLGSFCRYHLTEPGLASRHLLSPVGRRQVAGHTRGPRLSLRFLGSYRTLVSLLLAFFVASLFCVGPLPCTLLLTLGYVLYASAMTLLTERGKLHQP
UniProt Q9UH99, sequence (Q9UH99 whole entry, looked up): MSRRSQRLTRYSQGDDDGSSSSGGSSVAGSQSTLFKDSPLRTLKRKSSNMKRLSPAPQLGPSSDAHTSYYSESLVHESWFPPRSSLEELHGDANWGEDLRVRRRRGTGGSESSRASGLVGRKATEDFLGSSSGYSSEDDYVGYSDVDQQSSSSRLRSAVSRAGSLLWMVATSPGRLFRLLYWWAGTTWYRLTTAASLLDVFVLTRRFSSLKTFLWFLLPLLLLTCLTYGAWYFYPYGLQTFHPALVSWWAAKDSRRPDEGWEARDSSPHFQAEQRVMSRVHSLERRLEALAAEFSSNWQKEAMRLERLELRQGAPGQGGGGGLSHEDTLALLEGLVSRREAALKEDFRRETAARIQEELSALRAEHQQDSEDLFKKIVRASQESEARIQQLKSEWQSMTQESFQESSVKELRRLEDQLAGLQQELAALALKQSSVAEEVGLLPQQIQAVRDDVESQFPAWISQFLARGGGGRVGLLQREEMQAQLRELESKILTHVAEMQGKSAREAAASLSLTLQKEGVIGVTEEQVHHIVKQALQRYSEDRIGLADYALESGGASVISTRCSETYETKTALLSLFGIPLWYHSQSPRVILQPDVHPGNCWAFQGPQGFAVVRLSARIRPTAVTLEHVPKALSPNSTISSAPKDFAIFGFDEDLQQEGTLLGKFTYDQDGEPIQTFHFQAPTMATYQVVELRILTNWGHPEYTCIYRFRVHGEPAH
UniProt O75663, sequence (O75663 whole entry, looked up): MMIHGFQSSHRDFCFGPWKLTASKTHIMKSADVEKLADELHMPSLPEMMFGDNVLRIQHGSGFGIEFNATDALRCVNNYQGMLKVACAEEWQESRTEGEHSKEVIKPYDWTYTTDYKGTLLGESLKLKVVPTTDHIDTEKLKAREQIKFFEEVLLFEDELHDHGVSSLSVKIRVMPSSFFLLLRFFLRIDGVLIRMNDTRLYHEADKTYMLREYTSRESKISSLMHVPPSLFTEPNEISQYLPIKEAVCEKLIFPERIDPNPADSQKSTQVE
UniProt O00193, sequence (O00193 whole entry, looked up): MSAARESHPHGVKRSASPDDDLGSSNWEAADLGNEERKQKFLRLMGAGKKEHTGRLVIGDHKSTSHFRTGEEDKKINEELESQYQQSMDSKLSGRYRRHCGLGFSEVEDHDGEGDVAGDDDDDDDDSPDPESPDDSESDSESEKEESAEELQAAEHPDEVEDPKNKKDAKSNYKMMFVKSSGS
UniProt P30626, sequence (P30626 whole entry, looked up): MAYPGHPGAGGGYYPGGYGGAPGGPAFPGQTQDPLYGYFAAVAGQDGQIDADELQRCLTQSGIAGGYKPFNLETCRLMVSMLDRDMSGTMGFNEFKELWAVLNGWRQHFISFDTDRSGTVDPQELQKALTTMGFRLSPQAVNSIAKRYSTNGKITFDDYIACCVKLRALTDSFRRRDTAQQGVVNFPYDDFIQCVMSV
UniProt Q01130, sequence (Q01130 whole entry, looked up): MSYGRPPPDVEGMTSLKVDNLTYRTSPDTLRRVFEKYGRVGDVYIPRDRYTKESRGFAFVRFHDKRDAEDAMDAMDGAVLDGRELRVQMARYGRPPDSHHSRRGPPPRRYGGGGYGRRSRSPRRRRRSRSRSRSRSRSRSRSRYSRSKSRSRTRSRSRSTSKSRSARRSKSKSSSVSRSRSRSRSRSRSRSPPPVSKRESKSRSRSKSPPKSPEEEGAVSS
UniProt P51687, sequence (P51687 whole entry, looked up): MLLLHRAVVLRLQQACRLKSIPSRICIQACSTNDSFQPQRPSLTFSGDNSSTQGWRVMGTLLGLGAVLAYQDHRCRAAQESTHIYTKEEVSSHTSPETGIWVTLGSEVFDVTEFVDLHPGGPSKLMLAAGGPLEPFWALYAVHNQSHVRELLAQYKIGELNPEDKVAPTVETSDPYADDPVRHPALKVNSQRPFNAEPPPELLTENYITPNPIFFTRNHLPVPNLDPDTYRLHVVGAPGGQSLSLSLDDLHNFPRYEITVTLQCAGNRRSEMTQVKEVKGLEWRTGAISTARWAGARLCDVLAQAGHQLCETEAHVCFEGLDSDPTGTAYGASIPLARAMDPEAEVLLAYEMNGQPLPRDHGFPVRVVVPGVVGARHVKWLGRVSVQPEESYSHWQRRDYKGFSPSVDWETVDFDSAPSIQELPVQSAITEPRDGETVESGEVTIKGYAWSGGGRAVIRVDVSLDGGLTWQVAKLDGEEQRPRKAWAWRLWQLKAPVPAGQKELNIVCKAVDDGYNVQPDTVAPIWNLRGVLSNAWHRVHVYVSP
UniProt Q9NYB0, sequence (Q9NYB0 whole entry, looked up): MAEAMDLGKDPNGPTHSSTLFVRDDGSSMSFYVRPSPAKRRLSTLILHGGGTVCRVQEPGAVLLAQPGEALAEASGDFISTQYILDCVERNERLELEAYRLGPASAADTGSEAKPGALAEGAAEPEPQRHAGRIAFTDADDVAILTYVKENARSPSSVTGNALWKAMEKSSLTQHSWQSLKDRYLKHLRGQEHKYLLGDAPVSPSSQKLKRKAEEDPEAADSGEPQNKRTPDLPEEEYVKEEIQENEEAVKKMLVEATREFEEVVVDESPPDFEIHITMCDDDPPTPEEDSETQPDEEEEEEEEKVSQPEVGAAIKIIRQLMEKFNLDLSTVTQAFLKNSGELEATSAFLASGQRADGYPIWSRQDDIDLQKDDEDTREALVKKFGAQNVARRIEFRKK
UniProt Q16385, sequence (Q16385 whole entry, looked up): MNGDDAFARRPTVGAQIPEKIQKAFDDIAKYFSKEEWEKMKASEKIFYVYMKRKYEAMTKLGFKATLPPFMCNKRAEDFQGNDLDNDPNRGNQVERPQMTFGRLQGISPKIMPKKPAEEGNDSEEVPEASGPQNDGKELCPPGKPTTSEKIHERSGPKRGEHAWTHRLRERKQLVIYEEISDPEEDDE

log2 fold change, active:
TBC1D23 (UniProt Q9NUY8) -0.45
SPAG9 (UniProt O60271) -0.219
TARS2 (UniProt Q9BW92) -0.219
TM9SF2 (UniProt Q99805) -0.436
STXBP2 isoform 3 (UniProt Q15833) -0.364
SMPD4 isoform 4 (UniProt Q9NXE4) -0.279
SUN2 (UniProt Q9UH99) -0.211
SNRPB2 (UniProt P08579) 0.213

log2 fold change, inactive:
TFB2M (UniProt Q9H5Q4) -0.08
TGFBRAP1 (UniProt Q8WUH2) -0.424
SNX9 (UniProt Q9Y5X1) 0.014
THRAP3 (UniProt Q9Y2W1) -0.12
SRRM2 (UniProt Q9UQ35) -0.258
SSX2 (UniProt Q16385) -0.044
SMAP (UniProt O00193) 0.058
SMARCA5 (UniProt O60264) -0.025
SURF1 (UniProt Q15526) -0.172
TANGO6 (UniProt Q9C0B7) -0.098
SYNE1 (UniProt Q8NF91) 0.097
STAM2 (UniProt O75886) -0.131
SRSF2 (UniProt Q01130) 0.03
SMAD9 (UniProt O15198) 0.005
SPPL2B (UniProt Q8TCT7) -0.086
SUOX (UniProt P51687) 0.042
SPART (UniProt Q8N0X7) -0.056
TLK1 (UniProt Q9UKI8) -0.064
STXBP5 (UniProt Q5T5C0) -0.107
TCOF1 isoform 4 (UniProt Q13428) -0.042
TERF2IP (UniProt Q9NYB0) -0.147
TIPRL (UniProt O75663) -0.173
SREK1 isoform 2 (UniProt Q8WXA9) -0.36
SNX3 (UniProt O60493) -0.187
TIMM13 (UniProt Q9Y5L4) 0.048
SPTBN1 (UniProt Q01082) -0.094
TAOK1 (UniProt Q7L7X3) -0.031
SMARCE1 (UniProt Q969G3) -0.128
SRI (UniProt P30626) 0.026

compound: CC(C)C[C@@H](C=O)NC(=O)[C@H](CC(C)C)NC(=O)[C@H](CC(C)C)NC(=O)OCc1ccccc1; experiment: as above
Method in brief: as §1

log2 fold change, inactive:
TBC1D23 (UniProt Q9NUY8) 0.071
TFB2M (UniProt Q9H5Q4) 0.02
TGFBRAP1 (UniProt Q8WUH2) -0.037
SNX9 (UniProt Q9Y5X1) 0.029
THRAP3 (UniProt Q9Y2W1) 0.075
SRRM2 (UniProt Q9UQ35) 0.002
SSX2 (UniProt Q16385) 0.123
SMAP (UniProt O00193) -0.018
SMARCA5 (UniProt O60264) 0.084
SPAG9 (UniProt O60271) 0.016
SURF1 (UniProt Q15526) 0.028
TANGO6 (UniProt Q9C0B7) -0.068
SYNE1 (UniProt Q8NF91) 0.064
STAM2 (UniProt O75886) 0.018
SRSF2 (UniProt Q01130) 0.09
SMAD9 (UniProt O15198) 0.06
SPPL2B (UniProt Q8TCT7) 0.101
SUOX (UniProt P51687) 0.013
SPART (UniProt Q8N0X7) -0.011
TLK1 (UniProt Q9UKI8) -0.041
STXBP5 (UniProt Q5T5C0) -0.049
TCOF1 isoform 4 (UniProt Q13428) -0.083
TERF2IP (UniProt Q9NYB0) 0.058
TARS2 (UniProt Q9BW92) 0.069
TM9SF2 (UniProt Q99805) -0.012
TIPRL (UniProt O75663) 0.048
SREK1 isoform 2 (UniProt Q8WXA9) 0.005
SNX3 (UniProt O60493) 0.084
STXBP2 isoform 3 (UniProt Q15833) 0.147
SMPD4 isoform 4 (UniProt Q9NXE4) 0.005
TIMM13 (UniProt Q9Y5L4) -0.085
SPTBN1 (UniProt Q01082) 0.024
SUN2 (UniProt Q9UH99) 0.041
TAOK1 (UniProt Q7L7X3) 0.018
SMARCE1 (UniProt Q969G3) -0.037
SRI (UniProt P30626) -0.048
SNRPB2 (UniProt P08579) 0.037
